Inconclusive results are not listed. Active and inactive are the calls of the source. Rule for the calls: active = hit-call score of the fitted dose curve at least 0.9, where 1 is the maximum; inconclusive = response in the unintended direction; inactive = score below 0.9.
Target: sheep Cyclooxygenase-1 (Cox1), PTGS1 (gene 443551) (UniProt P05979)
Test: NVS_ENZ_oCOX1: NovaScreen (NVS) Enzymatic Assay for sheep Cyclooxygenase-1 (Cox1) (AID 2283239);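 note: actives reduce cyclooxygenase activity so potencies are for inhibitors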
Procedure, shortened: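 COX1 from ovine seminal vesicles, activity read colorimetrically about 0.66 h after dosing. Primary screen in duplicate at 25 uM; actives retested in concentration series; loss of signal fitted versus DMSO.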

Chain of sheep Cyclooxygenase-1 (Cox1), PTGS1 (gene 443551) (P05979 whole entry, looked up): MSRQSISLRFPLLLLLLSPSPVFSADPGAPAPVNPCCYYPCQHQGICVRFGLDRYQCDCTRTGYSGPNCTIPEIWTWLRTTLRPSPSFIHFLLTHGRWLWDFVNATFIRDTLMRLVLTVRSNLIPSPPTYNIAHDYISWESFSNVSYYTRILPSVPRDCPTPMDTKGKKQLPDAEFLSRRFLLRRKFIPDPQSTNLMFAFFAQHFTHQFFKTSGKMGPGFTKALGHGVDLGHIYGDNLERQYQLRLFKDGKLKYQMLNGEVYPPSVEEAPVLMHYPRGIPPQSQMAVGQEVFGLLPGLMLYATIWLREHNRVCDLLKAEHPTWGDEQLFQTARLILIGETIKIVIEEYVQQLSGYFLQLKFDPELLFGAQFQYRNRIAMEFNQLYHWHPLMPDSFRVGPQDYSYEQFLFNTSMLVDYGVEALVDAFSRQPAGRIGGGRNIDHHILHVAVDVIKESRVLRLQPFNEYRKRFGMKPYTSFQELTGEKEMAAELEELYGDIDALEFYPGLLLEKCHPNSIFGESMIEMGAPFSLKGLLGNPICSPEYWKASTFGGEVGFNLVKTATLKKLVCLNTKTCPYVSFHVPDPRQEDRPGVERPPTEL

| Compound | AC50 | outcome |
| --- | --- | --- |
| O=C1OC2(c3cc(Br)c(O)c(Br)c3Oc3c2cc(Br)c(O)c3Br)c2c(Cl)c(Cl)c(Cl)c(Cl)c21 | 8.68 µM (active) | – |
| CCn1c2ccccc2c2cc(N)ccc21 | 3.25 µM (active) | – |
| CC(C)(CO)[N+](=O)[O-] | – | inactive |
| COC(=O)c1ccc(C)cc1 | – | inactive |
| CC1CCC(C(C)CS)CC1S (stereo not drawn) | 25 µM (active) | – |
| CC(C)[C@@H]1CC[C@@H](C)CC1=O | – | inactive |
| CCCCCC(CO)CCC (stereo not drawn) | 0.00229 µM (active) | – |
| CCCCCCCCC | – | inactive |
| O=c1[nH]nnc2ccccc12 | 0.401 µM (active) | – |
| CC(=O)OCc1ccc2c(c1)OCO2 | – | inactive |
| CC(C)=CCO | – | inactive |
| O=C(O)CN(CCN(CC(=O)O)CC(=O)O)CCN(CC(=O)O)CC(=O)O | – | inactive |

Target: guinea pig Leukotriene D4 Receptor (LTD4), CYSLTR1 (gene 100135514) (UniProt Q2NNR5)
Sequence (Q2NNR5 whole entry, looked up): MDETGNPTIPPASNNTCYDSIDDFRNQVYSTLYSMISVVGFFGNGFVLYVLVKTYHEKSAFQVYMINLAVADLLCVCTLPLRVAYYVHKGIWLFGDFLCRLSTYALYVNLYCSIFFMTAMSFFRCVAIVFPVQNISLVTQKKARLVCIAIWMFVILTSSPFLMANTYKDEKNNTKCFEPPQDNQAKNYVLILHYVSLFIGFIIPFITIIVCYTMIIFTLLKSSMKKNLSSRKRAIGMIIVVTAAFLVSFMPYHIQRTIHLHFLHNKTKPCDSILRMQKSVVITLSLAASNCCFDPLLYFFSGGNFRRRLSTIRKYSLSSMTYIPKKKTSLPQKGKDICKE
Test: NVS_GPCR_gLTD4: NovaScreen (NVS) G Protein-Coupled Receptor Assay for guinea pig Leukotriene D4 Receptor (LTD4) (AID 2283248)
Procedure, shortened: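 Radioligand displacement on guinea pig lung membranes, 1 h incubation, filtration and scintillation counting; DMSO as negative control. Duplicate 25 uM primary screen, then singleton concentration-response up to 50 uM.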

| Compound | outcome | AC50 |
| --- | --- | --- |
| Clc1ccc(Cl)c(Cl)c1Cl | inactive | – |
| CCCOCC(C)O (stereo not drawn) | – | 7.91 µM (active) |
| CC(=O)/C=C/C1=C(C)CCCC1(C)C | inactive | – |
| Cc1ccc(O)c(C(C)(C)C)c1 | inactive | – |

Target: guinea pig Opioid, Kappa 1 Receptor (OpiateK), OPRK1 (gene 100135587) (UniProt P41144)
Sequence (P41144 whole entry, looked up): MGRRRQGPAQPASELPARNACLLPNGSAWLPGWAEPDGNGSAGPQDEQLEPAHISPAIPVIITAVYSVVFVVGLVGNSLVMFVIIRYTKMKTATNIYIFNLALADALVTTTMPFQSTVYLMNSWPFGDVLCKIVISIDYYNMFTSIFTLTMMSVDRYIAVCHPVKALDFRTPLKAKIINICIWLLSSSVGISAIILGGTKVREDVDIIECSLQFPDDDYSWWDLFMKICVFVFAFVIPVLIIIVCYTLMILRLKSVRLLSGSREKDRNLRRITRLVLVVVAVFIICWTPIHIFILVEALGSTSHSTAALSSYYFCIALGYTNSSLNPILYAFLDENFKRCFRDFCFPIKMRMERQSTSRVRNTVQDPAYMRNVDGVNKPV
Test: NVS_GPCR_gOpiateK: NovaScreen (NVS) G Protein-Coupled Receptor Assay for guinea pig Opioid, Kappa 1 Receptor (OpiateK) (AID 2283252);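 note: radioligand displacement from kappa opioid receptor in guinea pig cerebellar membranes; active means reduced radioligand binding relative to DMSO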
Procedure, shortened: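 Guinea pig cerebellar membranes were incubated with a radioligand for 2 h after compound addition; bound radioactivity was read by filter-based scintillation counting. Loss of specific binding relative to DMSO baseline defined activity; primary screen at 25 uM in duplicate.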

| Compound | AC50 | outcome |
| --- | --- | --- |
| O=P(c1ccccc1)(c1ccccc1)c1ccccc1 | 11.4 µM (active) | – |
| O=C=NC1CCC(CC2CCC(N=C=O)CC2)CC1 (stereo not drawn) | 29.3 µM (active) | – |
| CC1COc2ccccc2N1C(=O)C(Cl)Cl (stereo not drawn) | – | inactive |

Target: human Adenosine A2a Receptor (AdoRA2a), ADORA2A (gene 135) (UniProt P29274)
Sequence (P29274 whole entry, looked up): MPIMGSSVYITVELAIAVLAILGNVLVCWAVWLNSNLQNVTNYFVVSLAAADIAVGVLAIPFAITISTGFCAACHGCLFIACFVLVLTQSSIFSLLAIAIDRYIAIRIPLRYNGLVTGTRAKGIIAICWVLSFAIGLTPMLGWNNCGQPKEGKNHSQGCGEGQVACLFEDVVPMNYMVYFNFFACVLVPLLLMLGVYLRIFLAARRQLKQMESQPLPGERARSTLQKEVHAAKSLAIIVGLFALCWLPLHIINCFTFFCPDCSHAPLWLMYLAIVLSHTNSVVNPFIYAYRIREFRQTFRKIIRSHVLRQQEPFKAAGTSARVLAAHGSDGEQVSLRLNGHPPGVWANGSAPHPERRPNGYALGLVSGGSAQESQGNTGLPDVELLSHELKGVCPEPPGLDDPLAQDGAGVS
Test: NVS_GPCR_hAdoRA2a: NovaScreen (NVS) G Protein-Coupled Receptor Assay for human Adenosine A2a Receptor (AdoRA2a) (AID 2283256)
Procedure, shortened: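 Radioligand displacement on HEK293-derived membrane protein, cell-free; filter-based scintillation counting 1.5 hours after dosing, loss of signal vs DMSO. Single-point duplicate screen at 25 uM, actives retested in concentration series.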

| Compound | outcome |
| --- | --- |
| NC(=O)c1ccccc1Cl | inactive |
| Nc1cc([N+](=O)[O-])ccc1Cl | inactive |
| O=C(O)C[C@H](O)C[C@H](O)/C=C/c1c(C2CC2)nc2ccccc2c1-c1ccc(F)cc1 | inactive |

Target: D(1A) dopamine receptor (Homo sapiens) (UniProt P21728)
Sequence (P21728 whole entry, looked up): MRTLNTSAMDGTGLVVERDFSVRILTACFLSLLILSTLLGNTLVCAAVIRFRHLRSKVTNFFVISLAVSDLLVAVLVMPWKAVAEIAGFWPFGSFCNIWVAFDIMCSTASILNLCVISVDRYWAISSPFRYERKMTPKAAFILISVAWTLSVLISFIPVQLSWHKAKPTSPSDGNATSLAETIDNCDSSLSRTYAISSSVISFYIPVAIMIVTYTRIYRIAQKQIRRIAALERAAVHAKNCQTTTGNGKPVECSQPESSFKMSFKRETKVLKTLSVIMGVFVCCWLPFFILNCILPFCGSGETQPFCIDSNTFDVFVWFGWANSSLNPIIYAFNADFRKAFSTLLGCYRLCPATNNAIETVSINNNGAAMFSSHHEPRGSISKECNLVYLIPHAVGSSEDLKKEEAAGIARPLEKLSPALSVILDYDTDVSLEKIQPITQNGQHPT
Test: NVS_GPCR_hDRD1: NovaScreen (NVS) G Protein-Coupled Receptor Assay for human Dopamine Receptor D1 (DRD1) (AID 2283269)
Procedure, shortened: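 Cell-free radioligand binding to human DRD1 from HEK293 membranes, read 1 h after dosing by filter-based scintillation counting. Loss of signal versus DMSO baseline marks displacement. Primary screen at 25 uM single concentration in duplicate; actives followed up in concentration series.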

| Compound | outcome | AC50 |
| --- | --- | --- |
| c1ccc2sc(SN(C3CCCCC3)C3CCCCC3)nc2c1 | inactive | – |
| O=C1OC2(c3cc(Br)c(O)c(Br)c3Oc3c2cc(Br)c(O)c3Br)c2c(Cl)c(Cl)c(Cl)c(Cl)c21 | – | 0.423 µM (active) |
| CCn1c2ccccc2c2cc(N)ccc21 | – | 38.5 µM (active) |
| Cc1ccc2n[nH]nc2c1 | inactive | – |
| CCCCNC(=O)NS(=O)(=O)c1ccc(C)cc1 | inactive | – |
| CC(C)c1ccc(C(C)C)cc1 | inactive | – |

Target: Muscarinic acetylcholine receptor M2 (Homo sapiens) (UniProt P08172)
Sequence (P08172 whole entry, looked up): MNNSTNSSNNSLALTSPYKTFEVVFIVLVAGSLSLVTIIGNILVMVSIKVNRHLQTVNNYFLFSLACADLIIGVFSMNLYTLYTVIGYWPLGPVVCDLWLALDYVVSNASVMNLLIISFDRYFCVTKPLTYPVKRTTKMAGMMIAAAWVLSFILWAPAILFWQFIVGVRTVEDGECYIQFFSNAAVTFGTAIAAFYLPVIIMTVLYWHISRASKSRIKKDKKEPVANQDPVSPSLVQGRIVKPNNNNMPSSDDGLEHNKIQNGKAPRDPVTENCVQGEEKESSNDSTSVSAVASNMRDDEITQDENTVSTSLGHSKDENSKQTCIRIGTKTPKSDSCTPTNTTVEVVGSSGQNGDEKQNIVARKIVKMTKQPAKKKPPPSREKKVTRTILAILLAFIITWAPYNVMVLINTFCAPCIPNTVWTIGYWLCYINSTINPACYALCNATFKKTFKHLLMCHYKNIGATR
Test: NVS_GPCR_hM2: NovaScreen (NVS) G Protein-Coupled Receptor Assay for human Muscarinic, M2 Receptor (AID 2283273)
Procedure, shortened: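 Cell-free radioligand binding using membranes from CHO cells expressing the receptor; filter-based scintillation counting after 1 hour of compound exposure. Loss of specific binding relative to DMSO baseline; primary screen at 25 uM in duplicate, actives then run in concentration series.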

| Compound | outcome | AC50 |
| --- | --- | --- |
| CC(C)(CO)[N+](=O)[O-] | inactive | – |
| O=C=NC1CCC(CC2CCC(N=C=O)CC2)CC1 (stereo not drawn) | – | 9.37 µM (active) |
| Nc1cc(N)cc(C(=O)O)c1 | – | 38.1 µM (active) |
| CN(CCOc1ccc(CC2SC(=O)NC2=O)cc1)c1ccccn1 (stereo not drawn) | – | 13.2 µM (active) |
| COC(=O)OC | inactive | – |
| CNC[C@H](O)c1cccc(O)c1 | – | 29.7 µM (active) |

Target: human Neurokinin, NK2 Receptor, TACR2 (gene 6865) (UniProt P21452)
Sequence (P21452 whole entry, looked up): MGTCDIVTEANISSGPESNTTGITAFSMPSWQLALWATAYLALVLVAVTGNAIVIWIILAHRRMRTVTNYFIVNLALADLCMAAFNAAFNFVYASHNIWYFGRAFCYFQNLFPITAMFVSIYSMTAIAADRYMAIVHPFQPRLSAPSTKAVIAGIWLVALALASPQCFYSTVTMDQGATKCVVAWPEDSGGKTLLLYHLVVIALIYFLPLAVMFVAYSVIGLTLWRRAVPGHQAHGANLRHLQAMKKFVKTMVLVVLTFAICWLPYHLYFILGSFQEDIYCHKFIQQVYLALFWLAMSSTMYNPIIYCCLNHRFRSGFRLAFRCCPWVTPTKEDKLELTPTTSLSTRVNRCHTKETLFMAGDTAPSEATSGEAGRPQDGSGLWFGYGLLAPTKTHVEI
Test: NVS_GPCR_hNK2: NovaScreen (NVS) G Protein-Coupled Receptor Assay for human Neurokinin, NK2 Receptor (AID 2283278);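 note: actives reduce bound radioligand signal relative to DMSO baseline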
Procedure, shortened: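 CHO-derived membrane protein, radioligand displacement, filter scintillation read at 4 h post-dose. Single-point 25 uM in duplicate, then concentration series for actives; DMSO as negative control.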

| Compound | AC50 | outcome |
| --- | --- | --- |
| O=C1OC2(c3cc(Br)c(O)c(Br)c3Oc3c2cc(Br)c(O)c3Br)c2c(Cl)c(Cl)c(Cl)c(Cl)c21 | 1.27 µM (active) | – |
| O=C=NC1CCC(CC2CCC(N=C=O)CC2)CC1 (stereo not drawn) | – | inactive |
| S=C(S)NCCNC(=S)S | 3.54 µM (active) | – |

Target: human Thromboxane A2 Receptor (TXA2), TBXA2R (gene 6915) (UniProt P21731)
Sequence (P21731 whole entry, looked up): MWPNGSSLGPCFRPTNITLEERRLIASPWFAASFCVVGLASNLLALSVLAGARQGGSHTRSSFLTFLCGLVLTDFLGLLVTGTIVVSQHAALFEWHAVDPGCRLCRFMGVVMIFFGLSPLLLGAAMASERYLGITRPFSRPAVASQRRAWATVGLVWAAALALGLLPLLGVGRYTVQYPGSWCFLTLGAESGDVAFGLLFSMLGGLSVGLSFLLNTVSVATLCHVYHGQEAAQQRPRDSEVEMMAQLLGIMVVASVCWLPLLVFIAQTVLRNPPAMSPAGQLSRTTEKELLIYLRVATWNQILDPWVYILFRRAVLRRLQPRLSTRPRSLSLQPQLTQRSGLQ
Test: NVS_GPCR_hTXA2: NovaScreen (NVS) G Protein-Coupled Receptor Assay for human Thromboxane A2 Receptor (TXA2) (AID 2283282);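 note: actives reduce bound radioligand signal relative to DMSO baseline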
Procedure, shortened: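 Cell-free radioligand binding with human platelet-derived receptor; 1 h after dosing, filter-based scintillation counting, loss of signal vs DMSO. Primary screen in duplicate at 25 uM.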

| Compound | outcome | AC50 |
| --- | --- | --- |
| O=C1CCc2ccccc2O1 | inactive | – |
| CCCCCCCCCC=O | inactive | – |
| CN(CCOc1ccc(CC2SC(=O)NC2=O)cc1)c1ccccn1 (stereo not drawn) | – | 1.45 µM (active) |
| CCCCOCCOCCOCCOCCO | inactive | – |
| BrC1CCC(Br)C(Br)CCC(Br)C(Br)CCC1Br (stereo not drawn) | – | 11.1 µM (active) |
| CCCCCCCCC=O | inactive | – |

— PubChem BioAssay (EPA / NIEHS)
